# SKKanGAS inh = inhibitors of SKKanGAS S. pyogenes growth in kanamycin (SK-promoter or general growth effect); BacTiter-Glo, 6 h; inhibition, % at 7.5 µM; 300,000 compounds, 1.3% hits; AID 1662;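 active means mean replicate score, as percent of positive control median, at least 50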;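 further: strain carries kanamycin resistance gene driven by streptokinase promoter and grows in 40 µg/ml kanamycin; loss of luminescence reflects streptokinase promoter inhibition or plain growth inhibition; 0% = median of DMSO wells and 100% = positive control at its reference dose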
# NALP3 yeast inh = NALP3 inhibition in yeast; Yeast reconstituted NLRP3/ASC/caspase-1, beta-gal luminescence, 24 h; inhibition, % at 10 µM; 330,000 compounds, 0.39% hits; AID 2825;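 active means inhibition of 50% or more; inactive means inhibition below 50%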;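 further: plate controls were induced DMSO wells for no effect and uninduced yeast grown without galactose for full effect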
# tim10-1 inh = inhibits growth of tim10-1 mutant yeast; S. cerevisiae tim10-1 ts strain growth, BacTiter-Glo, 24 h; inhibition, % at 20 µM; 330,000 compounds, 2.2% hits; AID 463190;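 active means inhibition of at least 40%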;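 further: mutant grown at 25 °C; 0% = DMSO wells with yeast and 100% = wells holding no yeast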
# TIM10 inh = TIM10 yeast growth inhibition; S. cerevisiae TIM10 strain growth, BacTiter-Glo luminescence, 24 h; inhibition, % at 10 µM; 330,000 compounds, 1.4% hits; AID 463195;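 active means inhibition of 40% or more at the single tested concentration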;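 further: wild-type TIM10 isogenic control strain grown at permissive 25 °C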
# PfHsp90 set2 = inhibits growth of yeast expressing Plasmodium falciparum Hsp90; S. cerevisiae expressing PfHsp90, BacTiter-Glo ATP, 48 h; yeast lacking PDR1 and PDR3 efflux regulators; inhibition, % at 9.4 µM; AID 504621; 310,000 compounds, 0.32% hits;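 active means every replicate shows inhibition above about 80%, whatever the replicate mean, limit read from the data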;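 further: 0% = DMSO neutral controls and 100% = 20 µM radicicol positive controls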
# tim23-1 inh = inhibits growth of tim23-1 mutant yeast; S. cerevisiae tim23-1 growth, BacTiter-Glo luminescence, 24 h; inhibition, % at 20 µM; 330,000 compounds, 1.3% hits; AID 463212;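 active means growth inhibition of the mutant yeast at or above 50%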;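 further: temperature-sensitive mutant grown at 25 °C; plate controls were DMSO-treated mutant yeast for no effect and medium wells lacking yeast for full effect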
# tim10-1 conf = tim10-1 yeast growth inhibition, confirmed; 7,400 compounds, 56% hits; shares compounds with tim10-1 inh; S. cerevisiae tim10-1 ts strain growth, BacTiter-Glo, 24 h; inhibition, % at 20 µM;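 active means inhibition of yeast growth at or above a set limit in either of two repeat tests at 20 µM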;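 further: tim10-1 mutant grown at permissive 25 °C to find synthetic lethal compounds; 0% = DMSO yeast wells and 100% = medium wells without yeast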
# Active calls of the source: *; / = no result shown. The list is not random: actives were taken first. Their share in the collection is about 4.6%.
SMILES,SKKanGAS inh,NALP3 yeast inh,tim10-1 inh,TIM10 inh,PfHsp90 set2,tim23-1 inh,tim10-1 conf
COc1cc(CNc2cccc3[nH]c(C(F)(F)F)nc23)cc(OC)c1,34,14,42*,15,-20,39,19
CN(C)S(=O)(=O)c1cccc2c1C(=O)c1ccccc1C2=O,-3,3,32,-3,1,17,/
CC(=O)O[C@@]1(C)C[C@@H](O)[C@]2(O)C=CO[C@@H](O[C@@H]3O[C@H](CO)[C@@H](O)[C@H](O)[C@H]3O)[C@@H]21,/,17,-1,10,5,-5,/
O=S(=O)(NCCCSc1ccccc1)c1ccccc1F,-4,41,42*,5,5,48,18
Cc1cc(-c2ccc(C)c(S(=O)(=O)NCC3CCN(Cc4ccc(F)cc4)CC3)c2)on1,-7,15,42*,-11,-11,-24,-81
CCOc1ccccc1N1CCN(C(=O)Nc2ccc(F)c(Cl)c2)CC1,30,30,48*,37,-20,47,40*
COC(=O)C1=C(C)N(C)C(=S)N(C)C1c1cccc(Br)c1 (configuration not stated),19,19,42*,25,28,44,27
CC(=O)Nc1ccc(NC(=O)CSc2nnc(C)n2-c2ccccc2)cc1,-2,6,-4,3,-3,-6,/
COc1ccc(-c2noc(-c3ccc4c(c3)OCO4)n2)cc1,2,9,9,-4,-5,-11,/
O=C(Oc1ccc2ccc(=O)oc2c1)c1ccco1,2,14,46*,30,19,31,20
CCOC(=O)C1CCN(C(=O)CN2C(=O)COc3ccc(C(C)(C)C)cc32)CC1,1,0,44*,9,-3,28,7
CCOc1cc(/C=N\Nc2nc(Nc3ccccc3)nc(N3CCOCC3)n2)ccc1OC(=O)c1ccco1,26,4,42*,28,-66,20,27
CCOc1ccccc1OCCCC(=O)N1CCN(S(=O)(=O)c2ccc(C)cc2)CC1,4,11,41*,11,-26,23,16
CC(C)(C)OC(=O)N[C@@H](Cc1ccccc1)c1nnc(SCC(=O)O)o1,-1,0,0,-1,-24,12,/
O=C(CN1CCN(S(=O)(=O)c2ccc(Br)cc2)CC1)N/N=C/c1ccc(Br)s1,33,15,44*,24,9,43,36*
Cc1cc(C)c(S(=O)(=O)N2CCN(C(=O)C3COc4ccccc4O3)CC2)c(C)c1 (configuration not stated),/,18,40*,21,-14,44,28
COc1cc(Cl)ccc1OCc1cc(C(=O)N(C)CCc2cnn(C)c2)no1,-2,12,26,5,14,27,/
CN(C)C(CNC(=O)c1ccc(S(=O)(=O)Nc2cccc(C(F)(F)F)c2)cc1)c1ccco1 (configuration not stated),0,19,2,13,4,10,/
N/C(=N\OC(=O)c1ccc(=O)n(Cc2ccccc2)c1)c1ccccn1,-25,12,28,15,-8,24,/
OCCN1CCN(CC/C=C2/c3ccccc3CSc3ccccc32)CC1,4,6,25,23,/,4,/
Cc1cc(C)c(S(=O)(=O)c2ccccc2)c(OC(=O)c2c(Cl)cc(Cl)cc2Cl)n1,4,8,41*,36,19,-15,36*
Cc1ccccc1CNC(=O)c1ccc(Cl)c([N+](=O)[O-])c1,1,39,43*,-1,7,45,22
CC(=O)CCc1oc2ccc(C)cc2c1-c1ccc(C)o1,8,4,46*,33,/,36,58*
O=C(N1CCCCCC1)n1c(Cc2ccccc2)nc2ccccc21,7,19,41*,36,32,23,42*
COc1ccc(OC)c(NC(=S)NCCSc2ccc(C)cc2)c1,-4,29,44*,33,-3,42,14
SMILES,SKKanGAS inh,NALP3 yeast inh,tim10-1 inh,TIM10 inh,PfHsp90 set2,tim23-1 inh,tim10-1 conf
CCN(CC(=O)Nc1c(F)cccc1F)C(=O)CNC(=O)C1CCCCC1,1,6,-9,-2,43,-8,/
O=C(/C=C/c1ccc(Cl)cc1Cl)N1CCN(c2ccc([N+](=O)[O-])c(N3CCOCC3)c2)CC1,40,6,42*,13,-35,13,16
O=C1C(=O)N(c2ccccn2)C(c2ccc(F)cc2)/C1=C(/O)c1ccc(Br)cc1 (configuration not stated),6,-12,-3,-10,-30,-3,/
CCOC(=O)N1CCN(C(=O)c2ccc(NC(=O)c3ccc(C)cc3)cc2)CC1,11,8,44*,33,-6,38,18
CNc1ccc(/C=C2\COc3ccccc3C2=O)cc1[N+](=O)[O-],-4,35,10,1,19,9,/
CN1CCCN(C(c2ccccc2)c2ccc(Cl)cc2)CC1 (configuration not stated),4,43,50*,24,7,27,34*
CSc1ccc(S(=O)(=O)NCC(=O)OCC(=O)N2CC(C)CC(C)C2)cc1[N+](=O)[O-] (configuration not stated),4,0,-4,2,-5,-3,/
C/C(=N\NC(=S)NC(C)C)c1ccccc1OC(F)F,0,10,41*,25,13,26,30*
COc1cc(/C=N/NC(=O)c2cc(C)oc2C)ccc1OCc1ccccc1,6,23,16,10,-18,7,/
CCCS(=O)(=O)N1CCC(C(=O)NCCC(C)C)CC1,4,29,9,11,7,11,/
CCOc1ccc(N2CC(C(=O)Nc3cccnc3)CC2=O)cc1 (configuration not stated),-4,-8,-3,-3,10,-1,/
CCN(CC)CCNC(=O)CCN1N=C(c2ccccc2)CCC1=O,-4,10,-4,1,25,-2,/
O=C(N/C(=C/c1ccc(Br)cc1)C(=O)N1CCCC1)c1cccs1,-2,-8,46*,23,-2,34,24
O=C(Nc1ccccc1)C1CCCN1S(=O)(=O)c1ccc(Br)cc1 (configuration not stated),10,8,14,13,15,14,/
Cc1ccc2nc(C)c3c(c2c1)N(c1ccc(F)cc1)CC3,-2,24,29,17,6,10,/
COCCN(C(=O)Cc1coc2cc(C)c(C)cc12)c1c(N)n(Cc2ccccc2)c(=O)[nH]c1=O,-12,-7,2,-2,-42,5,/
CCOc1cccc(-c2nnc3sc(C4CCCCC4)nn23)c1,-3,-20,41*,31,-20,40,13
CC1(C)CC(=O)c2c(nn(-c3ccccc3)c2-c2ccncc2)C1,2,6,46*,2,/,29,36*
